Test results published in PubChem BioAssay (EPA / NIEHS).
Active and inactive are the calls of the source. Rule for the calls: active = hit-call score of the fitted dose curve at least 0.9, where 1 is the maximum; inactive = score below 0.9.

Tests used:
Conditions in all cases: mRNA level, 48 h; actives raise or lower the signal
[1] = read-out: Alpha-fetoprotein (AFP) gene, AFP (gene 174); test: LTEA_HepaRG_AFP: Life Technologies and Expression Analysis (LTEA) Assay for Alpha-fetoprotein (AFP) gene using HepaRG (AID 2283472)
Procedure, shortened: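 HepaRG, single lot; 48 h post-plating -> serum-free induction medium; cpd 8-pt, 100 uM top, half-log, 0.5% DMSO, duplicate, 48 h. RNA -> qRT-PCR AFP, norm ACTB/GAPDH/POLR2A. Bidirectional fit vs DMSO.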

[2] = read-out: BCL2L11 (gene 10018); test: LTEA_HepaRG_BCL2L11: Life Technologies and Expression Analysis (LTEA) Assay for Bcl-2 (BCL2L11) gene using HepaRG (AID 2283473)
Procedure, shortened: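 Human hepatic HepaRG cultures are treated 48 h with test chemicals (maximum 100 uM, 0.5% DMSO vehicle). Expression of BCL2L11 is measured by qRT-PCR against ACTB, GAPDH and POLR2A, with activity in either direction scored relative to vehicle.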

[3] = read-out: Apolipoprotein A-V (APOA5) gene, APOA5 (gene 116519); test: LTEA_HepaRG_APOA5: Life Technologies and Expression Analysis (LTEA) Assay for Apolipoprotein A-V (APOA5) gene using HepaRG (AID 2283474)
Procedure, shortened: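 Concentration-response of APOA5 expression in HepaRG: eight half-log doses to 100 uM, 48 h, qRT-PCR normalized to ACTB/GAPDH/POLR2A, bidirectional fitting with 0.5% DMSO as baseline.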

[4] = read-out: Apoptosis regulator Bcl-2 (Homo sapiens) (UniProt P10415); test: LTEA_HepaRG_BCL2: Life Technologies and Expression Analysis (LTEA) Assay for Bcl-2 gene using HepaRG (AID 2283475)
Procedure, shortened: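 HepaRG, plated 48 h then switched to serum-free induction medium; dosed 48 h, 8 conc. (max 100 uM, half-log steps), duplicate, 0.5% DMSO. Lysis in RLT, RNA isolated, TaqMan qRT-PCR for BCL2; ACTB/GAPDH/POLR2A normalisation; bidirectional fit vs DMSO.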

[5] = read-out: Bcl-2 (BID) gene, BID (gene 637); test: LTEA_HepaRG_BID: Life Technologies and Expression Analysis (LTEA) Assay for Bcl-2 (BID) gene using HepaRG (AID 2283476)
Procedure, shortened: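 Transcript levels of BID, measured by qRT-PCR and normalized to three housekeeping genes, were fitted bidirectionally against DMSO controls. Cells were HepaRG, dosed 48 h at up to 100 uM.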

[6] = read-out: Caspase-3 (Homo sapiens) (UniProt P42574); test: LTEA_HepaRG_CASP3: Life Technologies and Expression Analysis (LTEA) Assay for cysteine-aspartic acid protease (CASP3) using HepaRG (AID 2283477)
Procedure, shortened: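 Transcript-level assay: CASP3 mRNA in human HepaRG after 48 h treatment, eight half-log concentrations from 100 uM in 0.5% DMSO, quantified by qRT-PCR.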

[7] = read-out: Cytochrome P450 (CYP24A1), CYP24A1 (gene 1591); test: LTEA_HepaRG_CYP24A1: Life Technologies and Expression Analysis (LTEA) Assay for Cytochrome P450 (CYP24A1) using HepaRG (AID 2283478)
Procedure, shortened: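 Gene expression of CYP24A1 by TaqMan qRT-PCR in HepaRG after 48 h treatment, highest concentration 100 uM; activity fitted in both directions relative to DMSO vehicle.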

[8] = read-out: cysteine-aspartic acid protease (CASP8), CASP8 (gene 841); test: LTEA_HepaRG_CASP8: Life Technologies and Expression Analysis (LTEA) Assay for cysteine-aspartic acid protease (CASP8) using HepaRG (AID 2283480)
Procedure, shortened: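 Differentiated HepaRG cells in serum-free induction medium, 48 h exposure, eight-point half-log series from 100 uM in 0.5% DMSO, duplicates. CASP8 mRNA by qRT-PCR, normalized to ACTB, GAPDH, POLR2A; bidirectional fit versus DMSO.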

[9] = read-out: Cytochrome P450 (CYP2B6), CYP2B6 (gene 1555); test: LTEA_HepaRG_CYP2B6: Life Technologies and Expression Analysis (LTEA) Assay for Cytochrome P450 (CYP2B6) using HepaRG (AID 2283481)
Procedure, shortened: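 Human HepaRG, 48 h dosing, 0.5% DMSO vehicle, top dose 100 uM. CYP2B6 transcript by qRT-PCR, housekeeping-normalized, bidirectional curve fit.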

[10] = read-out: Cytochrome P450 2C19 (Homo sapiens) (UniProt P33261); test: LTEA_HepaRG_CYP2C19: Life Technologies and Expression Analysis (LTEA) Assay for CYP2C19 using HepaRG (AID 2283482)
Procedure, shortened: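 Endpoint: CYP2C19 mRNA change, bidirectional fit vs 0.5% DMSO. Cells: HepaRG, 48 h exposure, eight-point series topping at 100 uM. Quantitation: qRT-PCR normalized to ACTB, GAPDH, POLR2A.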

[11] = read-out: CYP2C8 (gene 1558); test: LTEA_HepaRG_CYP2C8: Life Technologies and Expression Analysis (LTEA) Assay for CYP2C8 using HepaRG (AID 2283483)
Procedure, shortened: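 Differentiated HepaRG cells in serum-free induction medium exposed 48 h in duplicate to 8 half-log concentrations from 100 uM in 0.5% DMSO. CYP2C8 mRNA by qRT-PCR normalized to ACTB, GAPDH, POLR2A; bidirectional fit versus DMSO.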

[12] = read-out: CYP2C9 (gene 1559); test: LTEA_HepaRG_CYP2C9: Life Technologies and Expression Analysis (LTEA) Assay for CYP2C9 using HepaRG (AID 2283484)
Procedure, shortened: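 Differentiated human HepaRG cells in serum-free induction medium were exposed 48 h to chemicals in 8-point half-log series from 100 uM (0.5% DMSO), in duplicate. CYP2C9 mRNA was measured by qRT-PCR, normalized to ACTB/GAPDH/POLR2A, with bidirectional fitting versus DMSO.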

[13] = read-out: CYP2E1 (gene 1571); test: LTEA_HepaRG_CYP2E1: Life Technologies and Expression Analysis (LTEA) Assay for CYP2E1 using HepaRG (AID 2283485)
Procedure, shortened: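 Human liver line HepaRG, plated 48 h, then serum-free induction medium + chemical x 48 h; 8-pt CRC from 100 uM, half-log, 0.5% DMSO, n=2. Readout: CYP2E1 mRNA qRT-PCR vs ACTB/GAPDH/POLR2A; bidirectional fit vs DMSO.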

[14] = read-out: CYP4A11 (gene 1579); test: LTEA_HepaRG_CYP4A11: Life Technologies and Expression Analysis (LTEA) Assay for CYP4A11 using HepaRG (AID 2283486)
Procedure, shortened: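 Human hepatic HepaRG cultures receive duplicate 48 h exposures across a concentration-response series topping at 100 uM. Expression changes in CYP4A11 are measured by qRT-PCR relative to DMSO controls.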

[15] = read-out: Cytochrome P450 3A4 (Homo sapiens) (UniProt P08684); test: LTEA_HepaRG_CYP3A4: Life Technologies and Expression Analysis (LTEA) Assay for CYP3A4 using HepaRG (AID 2283487)
Procedure, shortened: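 HepaRG, 48 h exposure, 8-pt CRC from 100 uM (half-log), 0.5% DMSO, duplicates; serum-free induction medium. Readout: CYP3A4 mRNA, qRT-PCR, ACTB/GAPDH/POLR2A normalization. Bidirectional fit vs DMSO.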

[16] = read-out: DNA damage-inducible transcript 3 (DDIT3), DDIT3 (gene 1649); test: LTEA_HepaRG_DDIT3: Life Technologies and Expression Analysis (LTEA) Assay for DNA damage-inducible transcript 3 (DDIT3) using HepaRG (AID 2283488)
Procedure, shortened: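 HepaRG plated 48 h, switched to serum-free induction medium, dosed 48 h (100 uM top, half-log, 8 pts, 0.5% DMSO, n=2); RNA isolated; DDIT3 by qRT-PCR; bidirectional curve fit vs DMSO.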

[17] = read-out: Pro-epidermal growth factor (Homo sapiens) (UniProt P01133); test: LTEA_HepaRG_EGF: Life Technologies and Expression Analysis (LTEA) Assay for Epidermal growth factor (EGF) using HepaRG (AID 2283489)
Procedure, shortened: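 Concentration-response mRNA assay: HepaRG cells dosed 48 h (max 100 uM, 0.5% DMSO), EGF measured by qRT-PCR and normalized to ACTB/GAPDH/POLR2A.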

[18] = read-out: Ezrin (EZR), EZR (gene 7430); test: LTEA_HepaRG_EZR: Life Technologies and Expression Analysis (LTEA) Assay for Ezrin (EZR) using HepaRG (AID 2283491)
Procedure, shortened: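 Read-out is EZR transcript level by qRT-PCR, normalized to three housekeeping genes and fitted bidirectionally against the DMSO control. Human HepaRG cells received test chemicals for 48 h at eight half-log concentrations up to 100 uM in 0.5% DMSO.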

[19] = read-out: Cytochrome P450 3A7 (Homo sapiens) (UniProt P24462); test: LTEA_HepaRG_CYP3A7: Life Technologies and Expression Analysis (LTEA) Assay for CYP3A7 using HepaRG (AID 2283492)
Procedure, shortened: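 qRT-PCR of CYP3A7 in HepaRG lysates after 48 h treatment; concentration-response (8 points, max 100 uM) analysed bidirectionally relative to 0.5% DMSO controls.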

[20] = read-out: CYP3A5 (gene 1577); test: LTEA_HepaRG_CYP3A5: Life Technologies and Expression Analysis (LTEA) Assay for CYP3A5 using HepaRG (AID 2283493)
Procedure, shortened: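 HepaRG plated 48 h, switched to serum-free induction medium, chemicals added 48 h (max 100 uM, half-log, 0.5% DMSO). RNA isolated; CYP3A5 by TaqMan qRT-PCR. Gain/loss vs DMSO.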

Measured: outcome

Chain of Cytochrome P450 3A7 (Homo sapiens) (P24462 whole entry, looked up): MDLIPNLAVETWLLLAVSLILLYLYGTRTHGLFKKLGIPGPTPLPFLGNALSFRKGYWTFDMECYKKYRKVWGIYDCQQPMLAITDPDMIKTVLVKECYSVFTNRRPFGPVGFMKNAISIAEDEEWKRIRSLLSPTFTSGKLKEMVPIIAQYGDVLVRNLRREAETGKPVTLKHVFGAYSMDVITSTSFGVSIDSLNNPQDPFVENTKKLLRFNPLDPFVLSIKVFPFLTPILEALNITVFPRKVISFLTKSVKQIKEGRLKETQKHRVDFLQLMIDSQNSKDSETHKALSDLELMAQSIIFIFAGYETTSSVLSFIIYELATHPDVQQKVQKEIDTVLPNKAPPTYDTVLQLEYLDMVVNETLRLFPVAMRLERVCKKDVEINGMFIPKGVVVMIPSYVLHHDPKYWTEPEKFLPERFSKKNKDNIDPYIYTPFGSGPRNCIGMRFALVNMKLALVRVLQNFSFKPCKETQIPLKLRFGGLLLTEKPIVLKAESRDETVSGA
Chain of Caspase-3 (Homo sapiens) (P42574 whole entry, looked up): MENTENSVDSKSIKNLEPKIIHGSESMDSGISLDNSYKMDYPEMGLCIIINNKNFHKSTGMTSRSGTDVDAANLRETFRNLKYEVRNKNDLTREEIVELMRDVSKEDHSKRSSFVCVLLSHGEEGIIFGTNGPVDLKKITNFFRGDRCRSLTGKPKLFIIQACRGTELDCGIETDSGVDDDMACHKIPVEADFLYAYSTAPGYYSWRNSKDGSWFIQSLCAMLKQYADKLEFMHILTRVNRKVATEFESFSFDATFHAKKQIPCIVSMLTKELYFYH
Chain of Apoptosis regulator Bcl-2 (Homo sapiens) (P10415 whole entry, looked up): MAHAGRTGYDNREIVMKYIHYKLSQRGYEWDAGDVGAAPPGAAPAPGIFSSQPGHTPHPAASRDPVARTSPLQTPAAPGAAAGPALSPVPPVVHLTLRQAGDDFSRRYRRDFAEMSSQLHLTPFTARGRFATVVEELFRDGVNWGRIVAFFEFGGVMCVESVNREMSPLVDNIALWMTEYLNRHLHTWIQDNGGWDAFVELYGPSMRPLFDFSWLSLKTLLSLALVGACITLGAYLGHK
Chain of Cytochrome P450 2C19 (Homo sapiens) (P33261 whole entry, looked up): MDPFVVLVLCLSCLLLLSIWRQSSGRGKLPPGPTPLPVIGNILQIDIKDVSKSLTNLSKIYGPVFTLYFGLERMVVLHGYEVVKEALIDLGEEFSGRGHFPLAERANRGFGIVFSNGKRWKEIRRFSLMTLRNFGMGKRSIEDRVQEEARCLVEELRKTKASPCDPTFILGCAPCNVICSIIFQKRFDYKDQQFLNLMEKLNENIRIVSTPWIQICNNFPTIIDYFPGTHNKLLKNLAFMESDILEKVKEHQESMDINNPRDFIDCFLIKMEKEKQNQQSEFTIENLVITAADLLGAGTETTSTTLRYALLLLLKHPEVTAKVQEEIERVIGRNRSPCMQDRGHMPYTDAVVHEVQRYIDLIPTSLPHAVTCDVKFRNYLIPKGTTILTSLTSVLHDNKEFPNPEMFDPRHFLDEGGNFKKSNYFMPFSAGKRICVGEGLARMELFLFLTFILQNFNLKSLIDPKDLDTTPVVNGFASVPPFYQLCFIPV
Chain of Cytochrome P450 3A4 (Homo sapiens) (P08684 whole entry, looked up): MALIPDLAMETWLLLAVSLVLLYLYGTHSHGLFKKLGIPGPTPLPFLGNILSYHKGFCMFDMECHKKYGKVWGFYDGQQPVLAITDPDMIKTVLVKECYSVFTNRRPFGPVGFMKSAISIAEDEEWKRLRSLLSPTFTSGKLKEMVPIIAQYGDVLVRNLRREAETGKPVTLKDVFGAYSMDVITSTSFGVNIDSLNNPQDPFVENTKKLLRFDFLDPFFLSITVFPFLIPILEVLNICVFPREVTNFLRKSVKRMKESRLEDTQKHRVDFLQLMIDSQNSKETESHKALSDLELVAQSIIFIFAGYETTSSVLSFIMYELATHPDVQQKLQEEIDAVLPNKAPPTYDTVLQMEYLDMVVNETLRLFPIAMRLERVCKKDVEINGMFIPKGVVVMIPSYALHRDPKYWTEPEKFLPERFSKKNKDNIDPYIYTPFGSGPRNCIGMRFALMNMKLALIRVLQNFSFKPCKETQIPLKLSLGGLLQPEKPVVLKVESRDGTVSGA

O=C(O)c1ccc([N+](=O)[O-])cc1
inactive: all assays above
